# Experimental data from ChEMBL document CHEMBL5606458, “ASAP - ZIKV NS2B-NS3 protease fluorescence single point” (2024).
# About 160 (5.9%) of roughly 2,700 compounds showed an effect of 50% or more. This is one part of a sample in which strong results are shown more often than they occur.
# Molecular target: Nonstructural protein 3 (Zika virus) (UniProt A0A024AXB9)
# Sequence (A0A024AXB9 as listed by the source): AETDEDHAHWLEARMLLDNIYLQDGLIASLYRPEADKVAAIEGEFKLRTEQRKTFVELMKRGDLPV
smiles,measurement,setting,value
C[C@@H](Cc1c[nH]c2ccccc12)N1CC[C@H](c2c[nH]c3ccccc23)C1,inhibition,"PRVABC59, Concentration 49.5 uM, Number of replicates 2.0, Standard deviation 2.440376707234144 %",29.4%
same,inhibition,"PRVABC59, Concentration 99.01 uM, Number of replicates 2.0, Standard deviation 1.7661943697547304 %",46%
same,inhibition,"PRVABC59, Concentration 198.0 uM, Number of replicates 2.0, Standard deviation 0.6921254310022592 %",60.4%
O[C@@H]1CN(Cc2c[nH]c3ccccc23)CC[C@@H]1c1ccccc1,inhibition,"PRVABC59, Concentration 49.5 uM, Number of replicates 2.0, Standard deviation 0.3811882362248968 %",52.4%
same,inhibition,"PRVABC59, Concentration 99.01 uM, Number of replicates 2.0, Standard deviation 0.3137721603955992 %",68%
same,inhibition,"PRVABC59, Concentration 198.0 uM, Number of replicates 2.0, Standard deviation 0.1218792449994391 %",78.3%
O=C1NCc2ccccc2C12CCN(CCn1cc(-c3ccccc3)cn1)CC2,inhibition,"PRVABC59, Concentration 49.5 uM, Number of replicates 2.0, Standard deviation 2.8974171324862783 %",-1.24%
same,inhibition,"PRVABC59, Concentration 99.01 uM, Number of replicates 2.0, Standard deviation 3.3976160570541145 %",2.72%
same,inhibition,"PRVABC59, Concentration 198.0 uM, Number of replicates 2.0, Standard deviation 1.9883423160607387 %",8.7%
CCn1ccnc(N2CC[C@H](c3ccncc3)C2)c1=O,inhibition,"PRVABC59, Concentration 50.0 uM, Number of replicates 2.0, Standard deviation 13.086126440978003 %",15.5%
same,inhibition,"PRVABC59, Concentration 100.0 uM, Number of replicates 2.0, Standard deviation 1.9353273126054316 %",11.2%
same,inhibition,"PRVABC59, Concentration 200.0 uM, Number of replicates 2.0, Standard deviation 4.176368308171179 %",19%
Cc1nc([C@H]2CCCNC2)[nH]c1C(=O)Nc1ccccn1,inhibition,"PRVABC59, Concentration 49.5 uM, Number of replicates 2.0, Standard deviation 0.17090445918731104 %",8.49%
same,inhibition,"PRVABC59, Concentration 99.01 uM, Number of replicates 2.0, Standard deviation 0.26430592158490923 %",17.8%
same,inhibition,"PRVABC59, Concentration 198.0 uM, Number of replicates 2.0, Standard deviation 0.13314627771815937 %",30.2%
c1ccc2c([C@H]3CCN(CC4CCOCC4)C3)c[nH]c2c1,inhibition,"PRVABC59, Concentration 49.5 uM, Number of replicates 2.0, Standard deviation 2.5997737280788282 %",6.89%
same,inhibition,"PRVABC59, Concentration 99.01 uM, Number of replicates 2.0, Standard deviation 3.698865419379611 %",11.8%
same,inhibition,"PRVABC59, Concentration 198.0 uM, Number of replicates 2.0, Standard deviation 1.139250220086327 %",22.2%
CCn1ccc2cc(CN3CCC(c4c[nH]c5cccnc45)CC3)ccc21,inhibition,"PRVABC59, Concentration 49.5 uM, Number of replicates 2.0, Standard deviation 2.8809639300582925 %",3.93%
same,inhibition,"PRVABC59, Concentration 99.01 uM, Number of replicates 2.0, Standard deviation 1.8463057507050853 %",15.6%
same,inhibition,"PRVABC59, Concentration 198.0 uM, Number of replicates 2.0, Standard deviation 0.9205600012321524 %",34.4%
c1cc(CN2CCC(c3c[nH]c4cccnc34)CC2)c2cn[nH]c2c1,inhibition,"PRVABC59, Concentration 49.5 uM, Number of replicates 2.0, Standard deviation 0.9568639478402843 %",4.4%
same,inhibition,"PRVABC59, Concentration 99.01 uM, Number of replicates 2.0, Standard deviation 0.8012763277514082 %",10%
same,inhibition,"PRVABC59, Concentration 198.0 uM, Number of replicates 2.0, Standard deviation 3.635563550314553 %",17.8%
c1ccc2c(CN3CCC[C@H](c4c[nH]c5ccccc45)C3)c[nH]c2c1,inhibition,"PRVABC59, Concentration 50.0 uM, Number of replicates 2.0, Standard deviation 1.0176784784936235 %",17.6%
same,inhibition,"PRVABC59, Concentration 100.0 uM, Number of replicates 2.0, Standard deviation 1.399627381040445 %",30%
same,inhibition,"PRVABC59, Concentration 200.0 uM, Number of replicates 2.0, Standard deviation 0.26403213565698247 %",45.3%
CCn1ccnc(N2CCC(c3c[nH]c4ccccc34)CC2)c1=O,inhibition,"PRVABC59, Concentration 49.5 uM, Number of replicates 2.0, Standard deviation 0.010362729937070537 %",13.2%
same,inhibition,"PRVABC59, Concentration 99.01 uM, Number of replicates 2.0, Standard deviation 0.987094027815814 %",22.1%
same,inhibition,"PRVABC59, Concentration 198.0 uM, Number of replicates 2.0, Standard deviation 0.3108960594532158 %",8.34%
c1ccc2c(CN3CCC(c4c[nH]c5cccnc45)CC3)n[nH]c2c1,inhibition,"PRVABC59, Concentration 49.5 uM, Number of replicates 2.0, Standard deviation 0.6456276790258886 %",55.4%
same,inhibition,"PRVABC59, Concentration 99.01 uM, Number of replicates 2.0, Standard deviation 0.2001199802254866 %",70.2%
same,inhibition,"PRVABC59, Concentration 198.0 uM, Number of replicates 2.0, Standard deviation 0.3311541950710681 %",79.4%
c1cc(CN2CCC(c3c[nH]c4cccnc34)CC2)c2[nH]ncc2c1,inhibition,"PRVABC59, Concentration 49.5 uM, Number of replicates 2.0, Standard deviation 1.1670691631522456 %",7.96%
same,inhibition,"PRVABC59, Concentration 99.01 uM, Number of replicates 2.0, Standard deviation 0.8238130905871536 %",15.7%
same,inhibition,"PRVABC59, Concentration 198.0 uM, Number of replicates 2.0, Standard deviation 0.8191324301789277 %",25.9%
c1ccc2c(CN3CC[C@H](c4c[nH]c5ccccc45)C3)c[nH]c2c1,inhibition,"PRVABC59, Concentration 50.0 uM, Number of replicates 2.0, Standard deviation 0.9766631885715499 %",20.3%
same,inhibition,"PRVABC59, Concentration 100.0 uM, Number of replicates 2.0, Standard deviation 0.28966551174652017 %",37.5%
same,inhibition,"PRVABC59, Concentration 200.0 uM, Number of replicates 2.0, Standard deviation 1.348359280162217 %",55.9%
c1cnc2c(CN3CCC(c4c[nH]c5cccnc45)CC3)c[nH]c2c1,inhibition,"PRVABC59, Concentration 49.5 uM, Number of replicates 2.0, Standard deviation 0.7260748860651783 %",51.4%
same,inhibition,"PRVABC59, Concentration 99.01 uM, Number of replicates 2.0, Standard deviation 0.6197542344872328 %",66.3%
same,inhibition,"PRVABC59, Concentration 198.0 uM, Number of replicates 2.0, Standard deviation 0.45379950118904117 %",74.9%
CCOc1cc(COc2cccnc2F)nc(N2CCNCC2)n1,inhibition,"PRVABC59, Concentration 49.5 uM, Number of replicates 2.0, Standard deviation 1.6064643888068098 %",4.13%
same,inhibition,"PRVABC59, Concentration 99.01 uM, Number of replicates 2.0, Standard deviation 0.9927585642556782 %",12.5%
same,inhibition,"PRVABC59, Concentration 198.0 uM, Number of replicates 2.0, Standard deviation 0.42007662758371656 %",31.7%
O=C(Cn1ccc2cccnc21)N1CC[C@H](c2c[nH]c3ccccc23)C1,inhibition,"PRVABC59, Concentration 49.5 uM, Number of replicates 2.0, Standard deviation 2.6403237167933415 %",8.06%
same,inhibition,"PRVABC59, Concentration 99.01 uM, Number of replicates 2.0, Standard deviation 2.1942883394495833 %",14.3%
same,inhibition,"PRVABC59, Concentration 198.0 uM, Number of replicates 2.0, Standard deviation 1.481657960884592 %",24.1%
O=C(N[C@@H](C(=O)NC1CCNCC1)c1ccc(OCc2ccccc2)cc1)OCc1ccccc1,inhibition,"PRVABC59, Concentration 49.5 uM, Number of replicates 2.0, Standard deviation 1.3674946237357393 %",8.84%
same,inhibition,"PRVABC59, Concentration 99.01 uM, Number of replicates 2.0, Standard deviation 2.2060968748779715 %",27.2%
same,inhibition,"PRVABC59, Concentration 198.0 uM, Number of replicates 2.0, Standard deviation 0.9505739521685185 %",59.8%
N[C@H]1CC[C@@H](NC(=O)[C@@H](NC(=O)OCc2ccccc2)c2ccc(OCc3ccccc3)cc2)C1,inhibition,"PRVABC59, Concentration 49.5 uM, Number of replicates 2.0, Standard deviation 1.7270227515739174 %",10.7%
same,inhibition,"PRVABC59, Concentration 99.01 uM, Number of replicates 2.0, Standard deviation 1.537724733346876 %",44.6%
same,inhibition,"PRVABC59, Concentration 198.0 uM, Number of replicates 2.0, Standard deviation 0.3345151533587208 %",79.2%
N[C@@H]1CC[C@H](NC(=O)[C@@H](NC(=O)OCc2ccccc2)c2ccc(OCc3ccccc3)cc2)C1,inhibition,"PRVABC59, Concentration 49.5 uM, Number of replicates 2.0, Standard deviation 0.3008027321718269 %",7.24%
same,inhibition,"PRVABC59, Concentration 99.01 uM, Number of replicates 2.0, Standard deviation 0.0103741938798655 %",43%
same,inhibition,"PRVABC59, Concentration 198.0 uM, Number of replicates 2.0, Standard deviation 1.7866649254890776 %",79.8%
N[C@H]1CC[C@H](NC(=O)[C@@H](NC(=O)OCc2ccccc2)c2ccc(OCc3ccccc3)cc2)C1,inhibition,"PRVABC59, Concentration 49.5 uM, Number of replicates 2.0, Standard deviation 1.2628524282528915 %",15.2%
same,inhibition,"PRVABC59, Concentration 49.5 uM, Number of replicates 2.0, Standard deviation 5.748962140815482 %",7.84%
same,inhibition,"PRVABC59, Concentration 99.01 uM, Number of replicates 2.0, Standard deviation 1.1046736199175657 %",52.6%
same,inhibition,"PRVABC59, Concentration 99.01 uM, Number of replicates 2.0, Standard deviation 4.807656617809298 %",46.8%
same,inhibition,"PRVABC59, Concentration 198.0 uM, Number of replicates 2.0, Standard deviation 0.1296531469135765 %",80.8%
same,inhibition,"PRVABC59, Concentration 198.0 uM, Number of replicates 2.0, Standard deviation 1.4858618561424626 %",83.4%
